Reference: PubChem BioAssay (Tox21)
Where “and” joins values, the source holds several entries; their conditions need not be identical. Equal entries are not always repeated. Results filed as inconclusive are left out. Calls of active or inactive are those of the source. Unless noted, calls follow the shape of the dose curve; as a rule, active = well fitted curve in the direction sought with a large enough effect in the repeat runs; inconclusive = weak or mixed curves; inactive = flat fitted curve, though single readings scatter.

Tests used:
[1] = qHTS assay to test for compound auto fluorescence at 535 nm (green) in HEK293 cells (AID 720680); details: green autofluorescence 485/535 nm; series mostly up to 91.3 µM
[2] = qHTS assay to test for compound auto fluorescence at 460 nm (blue) in HEK293 cell free culture (AID 720681); details: cell-free medium, autofluorescence 405/460 nm (blue); series mostly up to 91.3 µM
Procedure, shortened: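 Test compounds were pinned into cell-free culture medium (DMEM with 10% FBS) and fluorescence was read directly at Ex/Em 405/460 nm. Signals were expressed as fluorescence equivalents of triamterene, with DMSO vehicle as control.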

[3] = qHTS assay to test for compound auto fluorescence at 535 nm (green) in HEK293 cell free culture (AID 720682); details: cell-free medium, green autofluorescence 485/535 nm; series mostly up to 91.3 µM
Procedure, shortened: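 Green-channel intensity (Ex/Em 485/535 nm) was recorded from compound-treated wells containing only DMEM with 10% FBS. Fluorescein provided the equivalency standard.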

[4] = qHTS assay to test for compound auto fluorescence at 590 nm (red) in HEK293 cell free culture (AID 720683); details: cell-free medium autofluorescence, Ex540/Em590 red; series mostly up to 91.3 µM
Procedure, shortened: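 Tox21 10K library compounds were pinned into cell-free DMEM with 10% FBS and fluorescence was read at excitation 540 nm. Activity is expressed as Rose Bengal sodium equivalency.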

[5] = qHTS assay to test for compound auto fluorescence at 590 nm (red) in HepG2 cell free culture (AID 720684); details: cell-free medium autofluorescence, red 540/590 nm; series mostly up to 91.3 µM
Procedure, shortened: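 Red fluorescence (540 nm excitation, 590 nm emission) was measured after compound transfer into cell-free MEM supplemented with 10% FBS. Values are equivalencies against Rose Bengal sodium.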

[6] = qHTS assay to test for compound auto fluorescence at 460 nm (blue) in HepG2 cell free culture (AID 720685); details: Cell-free culture medium, blue autofluorescence 405/460 nm; series mostly up to 91.3 µM
Procedure, shortened: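 Compound (23 nL) or DMSO pinned into cell-free MEM with 10% FBS; blue fluorescence read at 405/460 nm excitation/emission, expressed as auto-fluorescence equivalency to triamterene.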

[7] = qHTS assay to test for compound auto fluorescence at 535 nm (green) in HepG2 cell free culture (AID 720686); details: Cell-free medium, green autofluorescence 485/535 nm; series mostly up to 91.3 µM
[8] = qHTS assay to test for compound auto fluorescence at 460 nm (blue) in HepG2 cells (AID 720687); details: autofluorescence 405/460 nm, 1 h; series mostly up to 91.3 µM
Procedure, shortened: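 Cells (2,000/well in MEM with 10% FBS) attached overnight at 37 C, then were exposed to compound or DMSO for 1 hr at 37 C, 5% CO2. Fluorescence read at Ex/Em 405/460 nm, expressed as triamterene-equivalent signal.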

[9] = biological target: Glucocorticoid receptor (Homo sapiens) (UniProt P04150); assay: qHTS assay to identify small molecule agonists of the glucocorticoid receptor (GR) signaling pathway (AID 720691; active = well fitted activation curve with a large enough effect in the signal ratio in the repeat runs, not every such curve was filed as active; the % refers to the signal ratio; also: potency is read from the fitted curve at half-maximal effect); details: GR-bla HeLa, beta-lactamase reporter ratio, 18 h; series mostly up to 62.4 µM
Procedure, shortened: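 Reporter read-out: fluorescence intensity following 2 h room-temperature LiveBLAzer B/G FRET substrate loading. Prior step: GR-bla HeLa cells held 4 h, then treated 18 h at 37 C.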

[10] = biological target: Glucocorticoid receptor (Homo sapiens) (UniProt P04150); assay: qHTS assay to identify small molecule antagonists of the glucocorticoid receptor (GR) signaling pathway (AID 720692; active = well fitted inhibition curve with a large enough effect in the signal ratio in the repeat runs, not every such curve was filed as active; the % refers to the signal ratio; also: potency is read from the fitted curve at half-maximal effect); details: GR-bla HeLa, beta-lactamase FRET ratio, dexamethasone-stimulated, 18 h; series mostly up to 58.5 µM
Procedure, shortened: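 Dexamethasone (5 nM final) stimulated a stably integrated GRE-beta-lactamase reporter in HeLa cells during 18 h co-incubation with compounds; signal was quantified as fluorescence intensity of B/G FRET substrate after 2 h.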

Measured: Potency

Glucocorticoid receptor (Homo sapiens), sequence (P04150 whole entry, looked up): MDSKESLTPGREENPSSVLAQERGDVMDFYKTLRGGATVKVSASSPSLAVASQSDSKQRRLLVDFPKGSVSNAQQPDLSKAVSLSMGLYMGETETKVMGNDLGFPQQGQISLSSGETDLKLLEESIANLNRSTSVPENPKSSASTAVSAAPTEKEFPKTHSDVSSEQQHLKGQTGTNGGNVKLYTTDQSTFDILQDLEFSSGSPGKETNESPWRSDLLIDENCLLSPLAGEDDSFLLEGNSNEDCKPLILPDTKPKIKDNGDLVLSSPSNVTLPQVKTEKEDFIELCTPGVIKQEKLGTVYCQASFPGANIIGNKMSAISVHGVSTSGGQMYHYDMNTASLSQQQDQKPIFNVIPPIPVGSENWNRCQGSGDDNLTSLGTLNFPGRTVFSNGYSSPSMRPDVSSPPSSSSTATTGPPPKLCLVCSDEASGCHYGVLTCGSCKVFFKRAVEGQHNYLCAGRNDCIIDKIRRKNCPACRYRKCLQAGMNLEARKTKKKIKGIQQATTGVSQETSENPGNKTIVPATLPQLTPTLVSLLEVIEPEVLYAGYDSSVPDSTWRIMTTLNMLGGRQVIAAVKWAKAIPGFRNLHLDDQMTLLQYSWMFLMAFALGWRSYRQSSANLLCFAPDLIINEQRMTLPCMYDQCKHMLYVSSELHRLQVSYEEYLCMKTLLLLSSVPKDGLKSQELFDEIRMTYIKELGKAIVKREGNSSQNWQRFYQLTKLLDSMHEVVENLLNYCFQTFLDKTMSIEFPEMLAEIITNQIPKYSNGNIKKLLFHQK

COc1ccc(COC(C)=O)cc1
not listed: [8] | [9] | [10]
inactive: all other assays above

CC(C)(C)c1ccccc1
not listed: [9] | [10]
inactive: all other assays above

Cc1cc(C2(c3cc(C)c(O)cc3C)OS(=O)(=O)c3ccccc32)c(C)cc1O
not listed: [10]
inactive: all other assays above

c1cnc2cc3c(cc2n1)C1CNCC3C1
not listed: [9] | [10]
inactive: all other assays above

c1ccc2c(c1)CCCC2C1=NCCN1 (stereo not drawn)
not listed: [8] | [9] | [10]
inactive: all other assays above

CCOC(=O)C(C)C(C)=O (stereo not drawn)
not listed: [10]
inactive: all other assays above

O=c1n(CC2CO2)c(=O)n(CC2CO2)c(=O)n1CC1CO1 (stereo not drawn)
not listed: [9] | [10]
inactive: all other assays above

Cc1c(O)cccc1C(=O)N[C@@H](CSc1ccccc1)[C@H](O)CN1C[C@H]2CCCC[C@H]2C[C@H]1C(=O)NC(C)(C)C
not listed: [8] | [9] | [10]
inactive: all other assays above

Nc1cc(Cl)c(-c2cc(Cl)c(N)cc2Cl)cc1Cl
not listed: [9] | [10]
inactive: all other assays above

Oc1c(Cl)cc(Cl)c(Cl)c1Cc1c(O)c(Cl)cc(Cl)c1Cl
not listed: [9] | [10]
inactive: all other assays above

CC[C@]1(O)C[C@@H]2CN(CCc3c([nH]c4ccccc34)[C@@](C(=O)OC)(c3cc4c(cc3OC)N(C)[C@H]3[C@@](O)(C(=O)OC)[C@H](OC(C)=O)[C@]5(CC)C=CCN6CC[C@]43[C@@H]65)C2)C1
not listed: [10]
inactive: all other assays above

CC(=O)CC(C)=O
not listed: [8] | [9] | [10]
inactive: all other assays above

CCN(CC)CCOc1ccc(/C(=C(\Cl)c2ccccc2)c2ccccc2)cc1
not listed: [8] | [9] | [10]
inactive: all other assays above

CC1COc2c(N3CCN(C)CC3)c(F)cc3c(=O)c(C(=O)O)cn1c23 (stereo not drawn)
not listed: [9] | [10]
inactive: all other assays above

CCCCOCCOC(=O)c1ccccc1C(=O)OCCOCCCC
not listed: [9] | [10]
inactive: all other assays above

Cc1ccc(-c2cc(C(F)(F)F)nn2-c2ccc(S(N)(=O)=O)cc2)cc1
not listed: [9] | [10]
inactive: all other assays above

CCCCC/C=C/CC1CC(=O)OC1=O (stereo not drawn)
not listed: [9] | [10]
inactive: all other assays above

CCCCCCCCCCCCCC[P+](CCCC)(CCCC)CCCC
not listed: [9] | [10]
inactive: all other assays above

CC[C@@H](N)CO
not listed: [9] | [10]
inactive: all other assays above

O=Cc1ccc(Cl)cc1
not listed: [9] | [10]
inactive: all other assays above

c1ccc2cc3c(ccc4ccccc43)cc2c1
not listed: [9] | [10]
inactive: all other assays above

CCCCC(CC)COC(=O)CC(C(=O)OCC(CC)CCCC)S(=O)(=O)O (stereo not drawn)
not listed: [10]
inactive: all other assays above

COC(=O)c1cccc(C(=O)OC)c1
not listed: [8] | [9] | [10]
inactive: all other assays above

Cc1cc(Cc2cc(C)cc(C(C)(C)C)c2O)c(O)c(C(C)(C)C)c1
not listed: [9] | [10]
inactive: all other assays above

CCCCN(CCO)CCCC
not listed: [9] | [10]
inactive: all other assays above

CN1C(=O)c2ccc([N+](=O)[O-])cc2C1=O
not listed: [9] | [10]
inactive: all other assays above

C[N+]1([O-])CCOCC1
not listed: [10]
inactive: all other assays above

CC(C(O)c1ccc(O)cc1)N1CCC(Cc2ccccc2)CC1 (stereo not drawn)
not listed: [10]
inactive: all other assays above

Cc1scc2c1N(C(=O)CN1CCN(C)CC1)c1ccccc1NC2=O
not listed: [9] | [10]
inactive: all other assays above

Oc1c(Cl)cc(Cl)cc1Sc1cc(Cl)cc(Cl)c1O
not listed: [8] | [9] | [10]
inactive: all other assays above

Cc1cc(OCCOCC[N+](C)(C)Cc2ccccc2)ccc1C(C)(C)CC(C)(C)C
not listed: [9] | [10]
inactive: all other assays above

O=S(=O)(O)c1ccc2nc(-c3ccccc3)[nH]c2c1
not listed: [9] | [10]
inactive: all other assays above

CC(C)(C)c1ccc(O)c(C(C)(C)C)c1
not listed: [9] | [10]
inactive: all other assays above

Cc1cccc2n[nH]nc12
not listed: [8] | [9] | [10]
inactive: all other assays above

O=C(Nc1ccccc1SSc1ccccc1NC(=O)c1ccccc1)c1ccccc1
not listed: [9] | [10]
inactive: all other assays above

CCCCCCCCCCCCc1ccccc1O
not listed: [9] | [10]
inactive: all other assays above

Nc1ccc(O)cc1
active: [10] 49 µM
not listed: [9]
inactive: all other assays above

CNCCC(Oc1ccc(C(F)(F)F)cc1)c1ccccc1 (stereo not drawn)
not listed: [8]
inactive: all other assays above

Cc1cccc(O)c1C
inactive: all assays above

CN(C)c1ccc(C(=C2C=CC(=[N+](C)C)C=C2)c2ccccc2)cc1
not listed: [10]
inactive: all other assays above

CC(C)(O)CCC(C)(C)O
inactive: all assays above

CCCNC(C)C(=O)Nc1ccccc1C (stereo not drawn)
inactive: all assays above

NC(Cc1ccc(Cl)cc1)C(=O)O (stereo not drawn)
not listed: [8]
inactive: all other assays above

CCn1cc(C(=O)O)c(=O)c2cc(F)c(N3CCNC(C)C3)c(F)c21 (stereo not drawn)
inactive: all assays above

C=CC(=O)OCCCCCCOC(=O)C=C
active: [10] 39.4 µM and 43.6 µM
inactive: all other assays above

CCC(CO)(CO)COCC(CC)(CO)CO
not listed: [10]
inactive: all other assays above

Nc1nc2ccccc2[nH]1
not listed: [8]
inactive: all other assays above

CC(=O)N[C@@H](CS)C(=O)O
inactive: all assays above

c1ccc2c(c1)-c1cccc3c1c-2cc1ccccc13
active: [9] 21.4 µM [fluorescent] and 49 µM [fluorescent]
not listed: [8] | [10]
inactive: all other assays above
